Bioassay records (PubChem)
The list is not random: actives were taken first. Their share in the collection is about 18%.
TDP1 cell noCPT: qHTS for Inhibitors of human tyrosyl-DNA phosphodiesterase 1 (TDP1): qHTS in cells in absence of CPT | DT40 Tdp1-/- hTDP1 cells, no CPT, ATP luminescence, 48 h | Potency, µM (top dose mostly 46.2 µM), most hits filed as inhibitors | 420,000 compounds, 15% hits; also: nearly all actives have a fitted effect of over 55% in size
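Camptothecin absent (DMSO only). Human TDP1-complemented DT40 knockout cells, 400 cells/well, 37 °C for minimum 48 hr; ATP measured via CellTiter-Glo, 30 min dark incubation, luminescence.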
LDHA block: qHTS assay for inhibitors of human lactate dehydrogenase. L-lactate dehydrogenase A chain (Homo sapiens), P00338. purified LDHA, NADH/diaphorase-resazurin fluorescence; active compounds read low. activity change, % (values are at about 110 or 230 µM). 480,000 compounds, 0.15% hits; in the data active = activity change below about -30%; inconclusive = mostly about -25% to -30%
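Enzyme activity of human lactate dehydrogenase 5 (2 nM; 0.06 mM NADH, 0.2 mM pyruvate, 5 min, RT) is measured via a resazurin/diaphorase fluorescence readout of residual NADH.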
Gal4-VP16 FLuc: VP16 counterscreen qHTS for inhibitors of ROR gamma transcriptional activity. Drosophila S2 Gal4-VP16 UAS-luciferase, luminescence, 20 h. Potency, µM (doses to about 53.6 µM), most hits filed as inhibitors. 310,000 compounds, 3.5% hits. AID 2546, 2010;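 also: Gal4-VP16 expression switched on by copper sulfate through the metallothionein promoter; nearly all actives have a fitted effect of over 50% in size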
DT40 TDP1 CPT: qHTS for Inhibitors of human tyrosyl-DNA phosphodiesterase 1 (TDP1): qHTS in cells in presence of CPT | chicken DT40 Tdp1-/-;hTDP1 cells + 20 nM CPT, ATP luminescence, 48 h | Potency, µM (titrated, usually from 46.2 µM), actives largely listed as inhibitors | 420,000 compounds, 12% hits; also: nearly all actives have a fitted effect of over 55% in size
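Chicken DT40 Tdp1-/- cells stably complemented with human TDP1 were seeded at 400 cells/well in medium containing 20 nM camptothecin, exposed to pin-transferred compounds, and grown at 37 °C for at least 48 hr. Viability was read as ATP luminescence.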
RORgamma inh: qHTS for inhibitors of ROR gamma transcriptional activity | Nuclear receptor ROR-gamma (Mus musculus), P51450 | AID 2551, 2010 | Drosophila S2 Gal4-RORgamma UAS-luciferase reporter, 20 h | 310,000 compounds, 5.4% hits | Potency, µM (top dose mostly 53.6 µM), hits mostly inhibitors; also: nearly all actives have a fitted effect of over 60% in size
Target sequence (P51450 whole entry, looked up, the tested form may be a part): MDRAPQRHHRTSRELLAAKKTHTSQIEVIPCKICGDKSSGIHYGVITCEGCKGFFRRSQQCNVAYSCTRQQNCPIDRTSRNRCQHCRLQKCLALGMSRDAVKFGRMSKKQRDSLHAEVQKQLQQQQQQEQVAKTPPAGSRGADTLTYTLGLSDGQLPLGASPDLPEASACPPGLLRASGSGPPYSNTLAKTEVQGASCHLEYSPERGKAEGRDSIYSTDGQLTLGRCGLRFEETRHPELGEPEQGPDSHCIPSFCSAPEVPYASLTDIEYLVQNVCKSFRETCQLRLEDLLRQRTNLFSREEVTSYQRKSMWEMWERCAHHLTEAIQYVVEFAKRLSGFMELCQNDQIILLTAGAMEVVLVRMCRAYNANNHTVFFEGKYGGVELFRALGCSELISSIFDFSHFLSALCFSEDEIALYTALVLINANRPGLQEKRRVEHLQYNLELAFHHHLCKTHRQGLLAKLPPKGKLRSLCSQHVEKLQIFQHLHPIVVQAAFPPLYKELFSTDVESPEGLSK
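A Gal4/UAS one-hybrid system in insect cells: metallothionein-promoter Gal4–ROR gamma fusion plus Photinus luciferase reporter. Copper sulfate 700 uM final, 20 hr ambient incubation, luminescent detection after 10 min with reagent.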
IL-1B inflam inh: qHTS for Inhibitors of Inflammasome Signaling: IL-1-beta AlphaLISA Primary Screen; THP-1 LPS/ATP IL-1B secretion, AlphaLISA, 16 h; active compounds read low; activity change, % at 57.5 µM; 360,000 compounds, 4.7% hits; in the data active = activity change below about -50%; inconclusive = mostly about -30% to -49%
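Secreted IL-1B measured by AlphaLISA bead assay after 16 h compound exposure of THP-1 cells; compounds (final up to 57.5 uM) added 1 h before LPS (250 ng/mL) and ATP (1.25 mM) stimulation; lower signal means less secretion.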
A number is an active result; . = inactive; ? = inconclusive; / = no result given. Unless noted, calls follow the shape of the dose curve; as a rule, active = well fitted curve in the direction sought with a large enough effect; inconclusive = small, poorly fitted or top-dose-only effect, or another doubt; inactive = no such curve, though single readings can be large; an effect the other way counts as inactive or inconclusive.

SMILES | TDP1 cell noCPT | LDHA block | Gal4-VP16 FLuc | DT40 TDP1 CPT | RORgamma inh | IL-1B inflam inh
COc1cc(OC)c(Nc2nc3ccccc3nc2NS(=O)(=O)c2cccc(C)c2)cc1Cl | / | . | / | / | / | /
CCN(CC)S(=O)(=O)c1ccc(-c2nnc(SCC(=O)c3ccc(OC)cc3)o2)cc1 | . | . | . | . | . | .
CCCOc1ccccc1N/C(=N/c1nc(C)cc(C)n1)NC(=O)COc1ccc(OC)cc1 | 16µM | . | ? | 21µM | . | ?
CC(C)C(=O)N(c1cc2sc(=O)oc2c2ccccc12)S(=O)(=O)c1cccs1 | 12µM | . | ? | 18µM | 22µM | .
Cc1n[nH]c(C)c1I | / | . | / | / | / | /
CCc1ccc2oc(-c3cc(NC(=O)C(C)C)ccc3O)nc2c1 | / | . | / | / | / | /
COc1ccc(-c2noc(CCC(=O)N3CCc4sccc4C3c3cccs3)n2)cc1OC (stereo unspecified) | / | . | / | / | / | /
N#Cc1ccc(Oc2ccc(C=O)cc2)cc1C#N | / | . | / | / | / | /
O=C(O)c1ccccc1C(=O)/C=C/c1cccs1 | / | . | / | / | / | /
COc1ccc(/C=N/Nc2nc(Nc3ccccc3)nc(N3CCCCC3)n2)c(OC)c1 | 20.6µM | . | 11.2µM | ? | 3.16µM | .
CCOc1cc(CNCCc2ccc(S(N)(=O)=O)cc2)ccc1OCc1ccccc1 | 12µM | . | . | 12µM | . | -54
COc1cc(C(=O)Nc2cc(Cl)ccc2OCC2CCCO2)cc(OC)c1OC (stereo unspecified) | / | . | / | / | / | /
CCCOc1ccc(-c2nonc2NC(=O)Cc2ccc(OC)cc2)cc1 | / | . | / | / | / | /
CCC(C)CNC(=S)NC1CC1 (stereo unspecified) | / | . | / | / | / | /
Cc1ccc(C(=O)/C=C/c2ccc3ccccc3c2)o1 | / | . | / | / | / | /
CC(=O)Nc1ccc(-c2ccnc3c2CC(C)(C(=O)Nc2ccc(F)c(Cl)c2)O3)cc1 (stereo unspecified) | 23µM | . | / | ? | / | -62
COc1ccc(C)cc1NC(=O)CSc1nc2ccccc2nc1N1CC(C)OC(C)C1 (stereo unspecified) | 26µM | . | . | 23µM | . | .
CCOC(=O)c1cc(-c2ccccc2)n(-c2cccc(C(=O)NC(C)(C)C)c2)c1C | ? | . | / | ? | / | /
CC1CCC(=NNC(=S)NCc2ccccc2)CC1 (stereo unspecified) | / | . | / | / | / | /
COc1ccc(/C=C2/Sc3ccc(C(=O)NCCN4CCCCCC4)cc3NC2=O)cc1 | 3.26µM | . | 20µM | 3.66µM | ? | -89.7
CCOC(=O)c1[nH]c(C)c(C(=O)Nc2ccc(C)c(C)c2)c1C | ? | . | . | ? | ? | .
Cc1ccc(N(C)S(=O)(=O)c2c(-c3ccccc3)csc2C(=O)NCc2ccco2)cc1 | / | . | / | / | / | /
Cc1nnc(N2CCN(c3ccccc3F)CC2)c2c1nnn2Cc1ccccc1Cl | ? | . | / | 15µM | / | /
Cc1oc(-c2ccc(Cl)cc2)nc1CN1CCCC(C(=O)NCc2cccnc2)C1 (stereo unspecified) | 12µM | . | . | 9.2µM | ? | -72
CN(C)CCCN(C(=O)COc1ccccc1)c1nc2ccc(Cl)cc2s1 | ? | . | . | ? | . | -51.1
SMILES | TDP1 cell noCPT | LDHA block | Gal4-VP16 FLuc | DT40 TDP1 CPT | RORgamma inh | IL-1B inflam inh
COC(=O)c1cccc(N2C(=O)C(=O)/C(=C(/O)c3ccccc3)C2c2ccc(NC(C)=O)cc2)c1 (stereo unspecified) | / | . | / | / | / | /
Cc1ccc(-n2cnnc2SCC(=O)Nc2ccc(S(=O)(=O)N3CCCCCC3)cc2)c(C)c1 | / | . | / | / | / | /
CC(=O)c1ccc(NC(=O)c2c(C)nn(-c3ccccc3)c2Cl)cc1 | . | . | ? | . | 11µM | .
COc1ccc(N2CCN(C(=O)CCS(=O)(=O)c3ccc4c(c3)NC(=O)CO4)CC2)cc1 | 16µM | . | . | ? | . | .
CCC(CO)Nc1nc2c(c(=O)n(C)c(=O)n2C)n1Cc1c(F)cccc1Cl (stereo unspecified) | / | . | / | / | / | /
C=CC[N+](CC)(CC)CC#Cc1cccc(C)c1 | / | . | / | / | / | /
O=C(Nc1c(C(=O)NC2CCCCC2)cnn1-c1ccccc1)c1ccccc1 | / | . | / | / | / | /
CCNS(=O)(=O)c1cccc(C(=O)Nc2cccc3ncccc23)c1 | / | . | / | / | / | /
O=C(c1cccc2ccccc12)N1CCN(Cc2c[nH]c3ccccc23)CC1 | / | . | / | / | / | /
Cc1nn(-c2ccc(N3CCCCC3)nn2)c(C)c1CCC(=O)NCc1ccc(Cl)cc1 | 26µM | . | / | ? | / | /
COc1cccc(-c2cc(C(=O)Nc3ccccc3)c3ccccc3n2)c1 | 6.51µM | . | / | ? | / | .
Cc1cccc(NC(=O)Nc2cccs2)c1C | ? | . | / | 26µM | / | /
CCC(C)NS(=O)(=O)c1ccc(S(=O)(=O)N2CC=C(c3ccc(F)cc3)CC2)cc1 (stereo unspecified) | 18.4µM | . | ? | 16.4µM | ? | .
Cc1ccc(Nc2cc(C)nc3nnnn23)cc1 | . | . | . | . | . | .
O=C(Nc1cccc2ccccc12)c1ccc(OC(=S)N2CCOCC2)cc1 | 23µM | . | ? | 23µM | . | .
